Source: PubChem BioAssay (NCATS)
Records with an inconclusive call do not appear. Active and inactive are the calls of the source. Calls follow the shape of the dose curve; as a rule, active = well fitted cell-killing curve with a large enough effect; inconclusive = small, poorly fitted or top-dose-only effect, or effect the other way; inactive = flat fitted curve, though single readings scatter.

Assay: MultiTox-Fluor Cytotoxicity Assay - LYMP1-002 - Live Cells (AID 955)
Details: LYMP1-002 lymphoblastoid live-cell protease fluorescence viability; series mostly up to 46.1 µM; viability change, negative = cytotoxic: at the top concentration
Description: NIH Chemical Genomics Center [NCGC]
NIH Molecular Libraries Screening Centers Network [MLSCN]
National Institutes of Environmental Health Sciences [NIEHS]
National Toxicology Program [NTP]
We have developed a 1536-well cell-based assay for quantitative high throughput screening (qHTS) against a number of cell lines to determine in vitro cytotoxicity of small molecules. This particular assay uses a human lymphoblastoid cell line (LYMP1-002) purchased from Coriell Institute.
NCGC Assay Protocol Summary:
The MultiTox-Fluor Cytotoxicity Assay (Promega) is a homogeneous method to simultaneously measure the relative number of live and dead cells in culture by detecting changes in cell membrane integrity. There are two fluorogenic peptide substrates in the assay reagent. Viable cells are determined when the cell-permeant substrate (GF-AFC) enters the cell and is cleaved by protease from live cells resulting in liberated fluorophore. This live-cell protease activity restricted to viable cells is proportional to cell number. The dead cells are determined by using fluorogenic cell-impermeant peptide substrate (bis-AAF-R110) which cleaved by dead cell proteases leaking from damaged cell membrane.
Using the MultiTox-Fluor Cytotoxicity Assay, the relative number of live cells was measured in the lymphoblastoid cell line with complete culture medium following compound treatment for 16 hours. The assay was performed in opaque black Kalypsys 1536-well plates. In the screen, tetraoctylammonium bromide was used as positive control. Library compounds were measured for their ability to cause acute toxicity in the cell line, as reflected by a decrease in live cell protease activity, in a concentration-dependent manner. […] AC50 values were determined from concentration-response data modeled with the standard Hill equation.
qHTS protocol for MultiTox-Fluor Cytotoxicity assay
[Step] [Parameter] [Value] [Description]
1. Reagent; 5 uL; 2500 lymphoblastoid cells/well
2. Time; 5 hr; 37 C incubation
4. Controls; 23 nL; Tetraoctylammonium bromide 6.4pM to 92 uM
5. Time; 16 hr; 37 C incubation
6. Reagent; 5 uL; MuliTox-Fluor Assay reagent
7. Time; 60 min; Room Temperature
8. Detection; live-cell fluorescence (Ex/Em=405/510); EnVision plate reader
Keywords: cell viability, cytotoxicity, lymphoblastoid cell line, fluorescence, NTPHTS, NTPHTS_NCGC, NIEHS, EPA, DSSTox, MLSMR, MLSCN, NIH Roadmap, qHTS, NCGC
% is scaled to controls: 0 for no effect and ±100 for the full control effect; potency is read from the fitted curve at half-maximal effect.

Row | Compound | viability change, negative = cytotoxic | Potency
1 | CC(=O)Oc1ccc(C(c2ccc(OC(C)=O)cc2)c2ccccn2)cc1 | 12.5% (inactive) | 
2 | Oc1c(Cl)cc(Cl)cc1Sc1cc(Cl)cc(Cl)c1O | -24.5% (inactive) | 
3 | C=CCc1ccc(O)c(OC)c1 | 7% (inactive) | 
4 | CCCCCCc1ccc(O)cc1O | 12% (inactive) | 
5 | CC(=O)O[C@]1(C(C)=O)CC[C@H]2[C@@H]3C[C@H](C)C4=CC(=O)CC[C@]4(C)[C@H]3CC[C@@]21C | -5.47% (inactive) | 
6 | C=C(CC)C(=O)c1ccc(OCC(=O)O)c(Cl)c1Cl | 4.44% (inactive) | 
7 | NC(=NCCCCCCN=C(N)/N=C(\N)Nc1ccc(Cl)cc1)/N=C(\N)Nc1ccc(Cl)cc1 |  | 15.8 µM (active)
8 | Nc1ccc(C(=O)O)cc1 | 0.392% (inactive) | 
9 | O=c1ccc2ccccc2o1 | 10.7% (inactive) | 
10 | CC(O)C(=O)O (stereo not drawn) | 1.09% (inactive) | 
11 | COC1=CC(=O)C[C@@H](C)[C@]12Oc1c(Cl)c(OC)cc(OC)c1C2=O | -4.93% (inactive) | 
12 | CC/C(=C(/CC)c1ccc(O)cc1)c1ccc(O)cc1 | -8.31% (inactive) | 
13 | C[C@]12CC[C@@H]3c4ccc(O)cc4CC[C@H]3[C@@H]1CC[C@@H]2O | -1.7% (inactive) | 
14 | COc1cccc2c1C(=O)c1c(O)c3c(c(O)c1C2=O)C[C@@](O)(C(=O)CO)C[C@@H]3O[C@H]1C[C@H](N)[C@H](O)[C@H](C)O1 |  | 5.01 µM (active)
15 | COc1cccc2c1C(=O)c1c(O)c3c(c(O)c1C2=O)C[C@@](O)(C(C)=O)C[C@@H]3O[C@H]1C[C@H](N)[C@H](O)[C@H](C)O1 |  | 3.98 µM (active)
16 | CN(C)/N=N/c1nc[nH]c1C(N)=O | -13.2% (inactive) | 
17 | O=C(O)CCCCC(=O)O | 3.99% (inactive) | 
18 | O=C1OC(c2ccc(O)cc2)(c2ccc(O)cc2)c2ccccc21 | 10.8% (inactive) | 
